SMILES strings stand for the structures. Counter-ions that a name gives are not always drawn. ± gives the standard deviation of the averaged measurements.

This assay relates to Danio rerio Tg(wt1b:EGFP) embryo, pronephros. Briefly: pronephric angle neck segment to proximal convoluted tubule (mean of left and right), fold change vs DMSO control; higher = larger pronephric angle. The following applies: 25 µM; exposure: 24-48 hpf. In short, it runs like this: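 In HEPES-buffered E3 with 0.003% PTU and 0.5% DMSO, dechorionated Tg(wt1b:EGFP) zebrafish embryos were exposed to 25 μM compound from 24 to 48 hpf at 28.5°C. Pronephroi were then imaged dorsally at 470 nm in 10 z-slices, in 96-well plates filled with agarose. On maximum projections, a Fiji macro turned 16 manually placed reference points into distances and angles, and values more than 2 SD from the feature mean were excluded. Features are fold changes relative to the mean of DMSO-treated embryos from the same day.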
In the case of `CCC(COC(=O)c1cc(OC)c(OC)c(OC)c1)(c1ccccc1)N(C)C` (stereo not given) [Trimebutine], the “pronephric angle neck segment” value came out at 1.01 ± 0.012.
To `COc1ccc(Cc2nccc3cc(OC)c(OC)cc23)cc1OC` [Papaverine hydrochloride] belongs 0.968 ± 0.018; to `C=CCC1(CC(C)C)C(=O)NC(=O)NC1=O` [Butalbital], 1.01 ± 0.11; to `COc1ccc(CCN)cc1OC` [Homoveratrylamine], 0.972 ± 0.021.
In the case of `C[N+]1([O-])[C@@H]2C[C@@H](OC(=O)[C@H](CO)c3ccccc3)C[C@H]1[C@@H]1O[C@@H]12` (stereo not given in full) [Scopolamin-N-oxide hydrobromide], the “pronephric angle neck segment” value was found to be 0.9285 ± 0.0031.
In the case of `O=P1(N(CCCl)CCCl)NCCCO1` (stereo not given) [Cyclophosphamide] it was 1.09 ± 0.028; in that of `CNC(=O)Oc1ccc2c(c1)[C@]1(C)CCN(C)[C@@H]1N2C` [Eserine hemisulfate salt], 0.981 ± 0.013.
To `COc1ccc2c(c1)[C@]13CCCC[C@@H]1[C@H](C2)N(C)CC3` [Dextromethorphan hydrobromide monohydrate] belongs 1.04 ± 0.036; to `Cc1cccc(C)c1NC1=NCCCS1` [Xylazine], 0.966 ± 0.057.
To `NCCc1c[nH]c2ccc(O)cc12` [Serotonin hydrochloride] belongs 1.064 ± 0.007.
Turning to `CC(=O)O[C@H]1C[C@H](O[C@H]2[C@@H](O)C[C@H](O[C@H]3[C@@H](O)C[C@H](O[C@H]4CC[C@@]5(C)[C@H](CC[C@@H]6[C@@H]5C[C@@H](O)[C@]5(C)[C@@H](C7=CC(=O)OC7)CC[C@]65O)C4)O[C@@H]3C)O[C@@H]2C)O[C@H](C)[C@H]1O[C@@H]1O[C@H](CO)[C@@H](O)[C@H](O)[C@H]1O` [Lanatoside C], the “pronephric angle neck segment” value was 1.01 ± 0.041.
For the compound `O=C1CC[C@@]2(O)[C@H]3Cc4ccc(O)c5c4[C@@]2(CCN3CC2CC2)[C@H]1O5` [Naltrexone hydrochloride dihydrate], the “pronephric angle neck segment” value is 1.03 ± 0.058.
With `CC(=O)NC1CCSC1=O` (racemic) [N-Acetyl-DL-homocysteine Thiolactone], the “pronephric angle neck segment” value came out at 1 ± 0.066.
`C[N+]1(C)CCOC(O)(c2ccc(-c3ccc(C4(O)C[N+](C)(C)CCO4)cc3)cc2)C1` (stereo not given) [Hemicholinium bromide]: the “pronephric angle neck segment” value came to 1 ± 0.1.
As to `CN(C)C(=O)Oc1ccc[n+](C)c1` [Pyridostigmine iodide], the “pronephric angle neck segment” value stood at 1.03 ± 0.013.
As to `CN1C[C@H](C(=O)N[C@]2(C)O[C@@]3(O)[C@@H]4CCCN4C(=O)[C@H](Cc4ccccc4)N3C2=O)C[C@@H]2c3cccc4[nH]cc(c34)C[C@H]21` [Dihydroergotamine tartrate], the “pronephric angle neck segment” value was determined as 0.948 ± 0.015.
As to `C[C@]12CCC(=O)C=C1C=C[C@@H]1[C@@H]2CC[C@@]2(C)[C@H]1CC[C@@]2(O)CCC(=O)O` [Canrenoic acid potassium salt], the “pronephric angle neck segment” value amounted to 0.97 ± 0.046.
In the case of `CN[C@@H]1[C@@H](O)[C@@H](O[C@@H]2[C@@H](O)[C@H](O[C@H]3O[C@H](CN)CC[C@H]3N)[C@@H](N)C[C@H]2N)OC[C@]1(C)O.CN[C@@H]1[C@@H](O)[C@@H](O[C@@H]2[C@@H](O)[C@H](O[C@H]3O[C@H]([C@@H](C)N)CC[C@H]3N)[C@@H](N)C[C@H]2N)OC[C@]1(C)O.CN[C@@H]1[C@@H](O)[C@@H](O[C@@H]2[C@@H](O)[C@H](O[C@H]3O[C@H]([C@@H](C)NC)CC[C@H]3N)[C@@H](N)C[C@H]2N)OC[C@]1(C)O` [Gentamicine sulfate] it was 1.01 ± 0.029.
To `CC(=O)OCC1=C(C(=O)O)N2C(=O)[C@@H](N)[C@H]2SC1` [Cephalosporanic acid, 7-amino] belongs 0.977 ± 0.06.
Take `C[C@]12N[C@H](Cc3ccccc31)c1ccccc12` [Dizocilpine maleate]: the “pronephric angle neck segment” value was 0.978 ± 0.071.
Take `C=CCN1CC[C@]23c4c5ccc(O)c4O[C@H]2C(=O)CC[C@@]3(O)[C@H]1C5` [Naloxone hydrochloride]: the “pronephric angle neck segment” value came out at 1.05 ± 0.017.
To `Clc1ccc(C(OCCN2CCCCC2)c2ccccc2)cc1` (stereo not given) [Cloperastine hydrochloride] belongs 0.994 ± 0.0094; to `N[C@@H]1C[C@H]1c1ccccc1` [Tranylcypromine hydrochloride], 1.01 ± 0.038; to `c1ccc2c(c1)Nc1ccccc1S2` [Phenothiazine], 1.101 ± 0.002.
In the case of `C1CCc2nnnn2CC1` [Pentylenetetrazole] it was 0.956 ± 0.021; in that of `O=C(CCCN1CCC2(CC1)C(=O)NCN2c1ccccc1)c1ccc(F)cc1` [Spiperone], 1.06 ± 0.078.
In the case of `O=c1[nH]c2ccccc2n1CCCN1CCC(n2c(=O)[nH]c3cc(Cl)ccc32)CC1` [Domperidone], the “pronephric angle neck segment” value was 0.963 ± 0.041.
For `NCC(O)c1ccc(O)cc1` (racemic) [(+,-)-Octopamine hydrochloride], the “pronephric angle neck segment” value amounted to 0.987 ± 0.059.
To `C=C(C)[C@@H]1[C@H]2OC(=O)[C@@H]1[C@]1(O)C[C@H]3O[C@]34C(=O)O[C@H]2[C@]14C` [Picrotoxinin] belongs 1.01 ± 0.03; to `CCCC(C)C1(CC)C(=O)NC(=O)NC1=O` (stereo not given) [Pentobarbital], 1.214 ± 0.0019.
As to `O=c1[nH]c2ccccc2n1C1CCN(CCCC(c2ccc(F)cc2)c2ccc(F)cc2)CC1` [Pimozide], the “pronephric angle neck segment” value worked out at 0.976 ± 0.099.
Consider `NC(=O)CN1CCCC1=O` [Piracetam], for which the “pronephric angle neck segment” value was found to be 0.914 ± 0.051.
In the case of `C[N+]12CCC(CC1)C(OC(=O)C(O)(c1ccccc1)c1ccccc1)C2` (stereo not given) [Clidinium bromide] it was 0.967 ± 0.022.
In the case of `CCN(C)C(=O)Oc1cccc([C@H](C)N(C)C)c1` [Rivastigmine] it was 0.9906 ± 0.0047; in that of `CC(N)C(O)c1ccccc1` (stereo not given) [Phenylpropanolamine hydrochloride], 1.07 ± 0.027.

Source of the values: the supplement of paper PMC7366291.
